# Source: ChEMBL document CHEMBL3988442, “University of Dundee, Small-Polar-MMV Screening Library” (2021)
# Screen size: about 48,000 compounds; about 13,000 (27%) showed an effect of 50% or more. Some of the results follow.
# System: Wolbachia pipientis
# Assay: Anti-Wolbachia Cell-Based Screen
# Assay type: functional
# Set-up: scale not given: in the data most compounds retested in dose-response had high values
# Details: 5 µM
row,Structure (SMILES),Percent Effect
1,CCOc1ccccc1OC1CCN(C(=O)c2nc(=O)[nH][nH]2)CC1,-16.56%
2,OCc1ccncc1NCc1cnc(-c2ccccn2)s1,-4.749%
3,CCN(CCN1CCCCCC1)C(=O)c1cnc(-c2cccnc2)nc1,-4.892%
4,CC(c1ccon1)N(C)S(=O)(=O)NCc1ccccc1 (configuration not stated),110%
5,CC(C)n1nc2c(cc1=O)CN(Cc1nc(-c3ccoc3)no1)CC2,17.12%
6,N#CCCCn1nnc(C2(NC(=O)c3ccccc3)CCCC2)n1,-18.68%
7,CCS(=O)(=O)NCCN1CCN(C(C#N)c2ccccc2)CC1 (configuration not stated),106.3%
8,COc1ccccc1CCC(=O)N1C[C@H](c2ccccc2)[C@@H](N)C1,-7.051%
9,CS(=O)(=O)CCC(=O)NC(Cc1ccccc1)C1CC1 (configuration not stated),2.067%
10,Cc1ccc(N2CC[C@H]3OCC[C@@]3(C(=O)NCC3CC3)C2)nn1,112.3%
11,Cn1cc(C2CCCN2C(=O)c2cnc(-c3ccco3)s2)cn1 (configuration not stated),97.73%
12,COc1cc(-c2cc(NC3CCCC3)nc3[nH]ccc23)nc(N)n1,-4.005%
13,CCc1csc(CNC(=O)C(CC)n2cccn2)n1 (configuration not stated),-1.307%
14,Cc1ccccc1-c1cccc(CN2C[C@H]3C(=O)NC[C@@]3(C(=O)O)C2)c1,6.685%
15,CCc1nnc(CN(C)Cc2cccc(C(=O)Nc3cnn(C)c3)c2)o1,-6.481%
16,CS(=O)(=O)NCC1CCCN(C(=O)COc2ccc(F)cc2)C1 (configuration not stated),-1.733%
17,Cc1cc(C2CCC2)nc(N2CC(n3cccn3)C2)n1,18.14%
18,Cc1cnn(C2CN(CC(O)c3ccc(F)cc3)C2)c1 (configuration not stated),3.544%
19,CCc1nc2n(n1)CC(NCc1noc(-c3ccc(C)cc3)n1)CC2 (configuration not stated),89.35%
20,Cn1cc(CNC2CCc3ncnn3C2)c(-c2ccncc2)n1 (configuration not stated),11.86%
21,CN(Cc1cccc2cnccc12)C(=O)CCc1n[nH]c2c1CCCC2,113.4%
22,CCCSCC(=O)Nc1ncn(CC(=O)NCc2ccccc2)n1,0.11%
23,COC(=O)c1cc(C(=O)N2CCCCCC2)n(-c2ccccc2)n1,-9.69%
24,CC(C)NC(=O)Nc1ccc(-c2nc3c([nH]2)CCNC3)cc1,8.53%
25,CCOc1ccc(Cl)c(C(=O)N2CCN(C(=O)c3ccoc3C)CC2)n1,-0.3279%
26,Cc1ccc(C(=O)N2CCc3c(CNS(C)(=O)=O)cncc3C2)o1.Cl,-12.96%

row,Structure (SMILES),Percent Effect
1,CCCN(CC(=O)OC)C(=O)c1sc(C)nc1C,1.933%
2,CCSc1ccc(C(=O)N2CCCCC2C(=O)NC(C)(C)C)cn1 (configuration not stated),116.3%
3,CCCOC(C)Cn1ccc2[nH]c(=O)c(C#N)cc2c1=O (configuration not stated),-62.19%
4,COc1ccccc1N1CCCC(Nc2nccnc2C#N)C1 (configuration not stated),-6.167%
5,Cc1cc(NC(=O)N2CCCC(O)C2)nn1-c1ccccc1Cl (configuration not stated),-23.68%
6,O=C(c1cn(CCN2CCCCC2)nn1)N1CCCO1,-7.456%
7,O=C(NCc1nncn1C1CC1)Nc1ccc(OC2CCC2)c(F)c1,8.636%
8,COCCN(CCOC)C(=O)c1ccoc1C,-2.566%
9,Cc1nnc2n1CCN(C(=O)c1cc(Cl)c[nH]1)C2,-1.056%
10,CC(C)CCc1nc(CN2CCOC(Cn3cncn3)C2)cs1 (configuration not stated),124.3%
11,COC(=O)c1ccc(CNC2CC(=O)N(Cc3cccc(F)c3)C2)cc1 (configuration not stated),2.767%
12,Cc1nn(-c2ccccc2)c(C)c1-c1ccnc(N2CCCNCC2)n1,14.93%
13,COc1ccc(NC(=O)c2ccco2)c(N2CCN(C(C)=O)CC2)n1,-1.999%
14,CCN1CCC(NN2CCN(C)CC2)CC1,4.072%
15,O=C(CN1CCOC(Cn2cccn2)C1)Nc1nccs1 (configuration not stated),-0.2623%
16,Clc1cccc(-c2nc(CNC3CCc4ncnn4C3)co2)c1 (configuration not stated),112.7%
17,COCC(=O)N1CCN(CCn2cccn2)c2nc(C)ccc2C1.O=C(O)C(F)(F)F,116.6%
18,Cc1ccc(NC(=O)N2CC[C@@H](O)C2)c(-c2nc(C3CC3)no2)c1,101.9%
19,Cc1nc2cc(=O)[nH]n2c(C)c1CC(=O)NC(C)C,6.511%
20,CCOCc1ccccc1CNc1ccc2nncn2n1,-4.273%
21,CN1CCCC(c2cccc(CCC(N)=O)n2)C1 (configuration not stated),113.5%
22,COC(=O)NC1(C(=O)Nc2ccc(-c3ncc[nH]3)cc2)CCCC1,5.421%
23,Cc1ncc(CN(C)C(=O)Nc2cccc(CN3CCOC3=O)c2)s1,6.587%
24,CC(C)(C)c1ccc(=O)n(CN2CCCC(C(F)(F)F)C2)n1 (configuration not stated),-4.138%
25,CO[C@H]1CCN(S(=O)(=O)c2cn(C)cn2)[C@H]1Cc1cnn(C)c1.O=C(O)C(F)(F)F,-3.902%
26,Cn1cc(C(=O)N2CC[C@@H]3[C@@H]2CCN3Cc2ccccc2)cn1.O=C(O)C(F)(F)F,-15.71%

row,Structure (SMILES),Percent Effect
1,Cc1nc(N2CCN(C(=O)c3ccccc3)CC2)c2cnn(C)c2n1,113.9%
2,NC(=O)C1CN(C(=O)Nc2cc(Cl)cc(Cl)c2)CCO1 (configuration not stated),-5.843%
3,O=C(NCc1ccccc1)N1Cc2nc(COCC3CC3)oc2C1,6.767%
4,CNc1nc(C)cc(NCc2cc(C)cc3c(C)c(C)[nH]c23)n1,-6.475%
5,Cc1cc(C)c(CNC(=O)N2CCCC2c2cccn2C)c(=O)[nH]1 (configuration not stated),1.985%
6,COc1ccccc1-c1cc(C(=O)Nc2nc[nH]n2)[nH]n1,103.1%
7,O=C(Cn1ccnc1)N1C[C@@H]2CC[C@H](Oc3ccc(Cl)cc3)[C@@H]2C1,109.7%
8,O=C(CC1CC1)N[C@@H]1CN(c2ncccn2)C[C@@H]2CCCO[C@@H]21.O=C(O)C(F)(F)F,-2.682%
9,Cc1noc(C(C)Nc2ccc3oc(=O)[nH]c3c2)n1 (configuration not stated),-7.057%
10,CCN(C(=O)CSc1ccc(C(F)(F)F)cn1)C1CC1,-14.79%
11,COc1ccncc1NCc1ccsc1,15.23%
12,COc1ncc(NS(=O)(=O)c2ccc(F)c(F)c2)c(OC)n1,-5.769%
13,COc1c(CNCCNC(=O)c2ccc(C)cc2)c(C)nn1C,-13.57%
14,CNc1cc(CCNC(=O)CC(C)C)nc(-c2ccccn2)n1,101.5%
15,CN(C)Cc1ccc(C2CCCCN2C(=O)c2cc(=O)[nH]c(=O)[nH]2)cc1 (configuration not stated),-0.1381%
16,c1cc(-c2nc(CN3CCn4c(nnc4C4CC4)C3)cs2)cs1,-6.477%
17,O=C(c1cc(C2CC2)nc2onc(-c3ccccc3)c12)N1CC[C@H](O)C1,6.458%
18,CSc1ccc(CNC(=O)C2CC(=O)N(C(C)(C)C)C2)cc1 (configuration not stated),13.09%
19,CN(C)[C@@H]1CN(Cc2ccco2)C[C@@H]2CCCO[C@@H]21.O=C(O)C(F)(F)F.O=C(O)C(F)(F)F,5.089%
20,CN(CC(=O)NCC(F)(F)F)Cc1cccc2c1OCCO2,-18.06%
21,CN(Cc1nc(-c2cccnc2)no1)C(=O)c1cnc2n1CCCC2,-9.583%
22,O=C(CC1CC1)N[C@@H]1CN(Cc2nccs2)C[C@@H]2CCCO[C@@H]21,-7.838%
23,CCCn1nnc(NCc2ccccc2OCc2ccc(Cl)cc2)n1,104.8%
24,COc1cc(CN(C)C(=O)NC2CC2)ccc1SC,1.322%
25,COc1cc(N2CCC3(CCCN3Cc3cnn(C)c3)CC2)ncn1.O=C(O)C(F)(F)F,0.3231%
26,Cn1nccc1C(=O)N1CCN(C(=O)C2CCC2)[C@@H]2CS(=O)(=O)C[C@@H]21,-1.449%

row,Structure (SMILES),Percent Effect
1,CCS(=O)(=O)N1C[C@@H](c2cc(O)nc(C)n2)[C@H](c2ccccc2F)C1,95.46%
2,Cc1cc(C)n(CC2CCCN2C(=O)c2c[nH]c3ncccc23)n1 (configuration not stated),-7.335%
3,CCN(Cc1c(C)nn(C)c1C)C(=O)C1COc2ccccc2C1 (configuration not stated),-5.134%
4,CCCn1nc2c(cc1=O)CN(Cc1cc(C)no1)CC2,7.336%
5,c1csc(CN2C[C@H]3CCC[C@@]3(COCC3CCOCC3)C2)n1,5.846%
6,CN(C)c1ccc(C(=O)Nc2cnn(Cc3ccccn3)c2)cc1,-12.03%
7,CCCSc1ncccc1C(=O)NCc1ccc(S(N)(=O)=O)cc1,120.7%
8,CC(C)=CCS(=O)(=O)Cc1nc(C(C)C)no1,-0.5421%
9,CSCC(=O)N1CCOC(c2nc(C(C)C)n[nH]2)C1 (configuration not stated),117.1%
10,CNC(=O)CS(=O)(=O)C1CCN(S(=O)(=O)c2ccccc2Cl)CC1,17.8%
11,CC(=O)N1CCCN(C(=O)c2ccn(-c3cccc(Cl)c3)n2)CC1,4.023%
12,O=C(O)CCc1cccc(C2CCCN2Cc2cccc(Cl)c2)n1 (configuration not stated),91.67%
13,Cc1cccc(N2CCOCC3(C2)CN(c2cnn(C)c2)C(=O)CO3)n1.O=C(O)C(F)(F)F (configuration not stated),85%
14,CN1CCCCC12Cc1ccccc1CN(C(=O)C1CCCC1)C2 (configuration not stated),124.9%
15,Br.Cc1cc(C)c(N(CC(O)CNCc2ccccc2)S(C)(=O)=O)c(C)c1 (configuration not stated),104.6%
16,Cc1nccn1CCC1CCCCN1Cc1ccc(N(C)C)nc1 (configuration not stated),13.8%
17,CCOc1ccc(Cl)c(C(=O)N2CCN(c3ncccn3)CC2)n1,79.36%
18,Cc1nc(S(=O)(=O)CCn2cccn2)n(C2CCCCC2)c1C,-17.58%
19,COCCN(C)Cc1cc(Cl)ccc1OCC(O)CN1CCCCCC1 (configuration not stated),95.86%
20,Cc1c[nH]cc1C(=O)N1CCN(Cc2nc(C(C)C)no2)CC1,-4.204%
21,CS(=O)(=O)N1CCCn2nc(CNc3ncccn3)cc2C1,-7.874%
22,COc1ccccc1CN1CCc2c(nc(-c3ccccn3)[nH]c2=O)C1,118.7%
23,Cc1nccn1C1CCCN(C(=O)c2ccc(N3CCCC3)nn2)C1 (configuration not stated),-4.751%
24,COc1c(CNC(C)C(=O)NC2CCCC2)c(C(C)C)nn1C (configuration not stated),-36.61%
